# This is a sample that favours compounds with a hit; in the whole collection about 9.4% have one here.
# Rab9 prom act = qHTS Assay for Rab9 Promoter Activators; Huh7 Rab9 promoter-luciferase reporter, luminescence, 24 h; 320,000 compounds, 2.8% hits; Potency, µM (highest dose often 9.22 µM), actives largely listed as activators; further: nearly all actives have a fitted effect of over 60% in size
#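 Measured in stably transfected Huh7 cells bearing a Rab9 promoter–luciferase construct: 24 h compound treatment at 37 °C, followed by luminescence detection.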
# FLuc modulator = qHTS profiling assay for firefly luciferase inhibitor/activator using purifed enzyme and Km concentrations of substrates (counterscreen for miR-21 project) | Luciferin 4-monooxygenase (Photinus pyralis), P08659 | purified FLuc, Km substrates, luminescence inhibition | Potency, µM (highest dose often 57.5 µM), actives largely listed as inhibitors | 360,000 compounds, 6.9% hits | AID 588342, 2011; further: nearly all actives have a fitted effect of over 55% in size
# Target sequence (P08659 whole entry, looked up): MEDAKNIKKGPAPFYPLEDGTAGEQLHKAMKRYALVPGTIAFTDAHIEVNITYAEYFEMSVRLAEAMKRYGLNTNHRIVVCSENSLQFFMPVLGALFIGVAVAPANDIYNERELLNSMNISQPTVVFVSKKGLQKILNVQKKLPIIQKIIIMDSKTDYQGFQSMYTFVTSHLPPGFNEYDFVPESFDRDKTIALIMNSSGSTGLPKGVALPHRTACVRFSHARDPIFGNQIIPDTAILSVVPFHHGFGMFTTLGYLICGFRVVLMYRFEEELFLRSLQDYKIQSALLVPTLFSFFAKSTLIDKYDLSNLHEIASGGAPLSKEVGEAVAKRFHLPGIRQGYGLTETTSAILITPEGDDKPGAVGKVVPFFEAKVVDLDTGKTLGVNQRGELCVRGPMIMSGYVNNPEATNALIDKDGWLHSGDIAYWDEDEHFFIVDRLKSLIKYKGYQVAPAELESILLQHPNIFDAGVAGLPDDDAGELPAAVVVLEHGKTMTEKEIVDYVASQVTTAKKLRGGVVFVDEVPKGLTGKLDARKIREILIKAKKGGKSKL
#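 Purified P. pyralis luciferase (10nM final) with 10uM D-luciferin and 10uM ATP (Km levels) in 50mM Tris acetate pH 7.5, 10mM Mg acetate, 0.01% Tween-20, 0.05% BSA; qHTS 6-point titration, ~60 µM downward; luminescence read.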
# ELG1 genotoxic = qHTS screen for small molecules that induce genotoxicity in human embryonic kidney (HEK293T) cells expressing luciferase-tagged ELG1; HEK293T ELG1-luciferase reporter, luminescence, 16 h; Potency, µM (titrated, usually from 46 µM), hits mostly activators; 330,000 compounds, 1.3% hits; AID 504466, 2011; further: nearly all actives have a fitted effect of over 60% in size
#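 Luminescence read-out: rising ELG1-luciferase signal, reflecting elevated ELG1 protein under genetic stress, flags genotoxic compounds. Cells were treated for 16 hr at 37 °C before ONE-Glo detection.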
# ELG1 DNA repair = qHTS screen for small molecules that inhibit ELG1-dependent DNA repair in human embryonic kidney (HEK293T) cells expressing luciferase-tagged ELG1. HEK293T ELG1-luciferase reporter, luminescence, 16 h; DNA damage induced by 5-fluorouridine. Potency, µM (highest dose often 46.1 µM), most hits filed as inhibitors. 330,000 compounds, 2.3% hits. AID 504467, 2011; further: nearly all actives have a fitted effect of over 55% in size
#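 5-Fluorouridine DNA damage + compound/DMSO, 2,000 cells/well, 16 h, 37 °C/5% CO2. ONE-Glo, 30 min RT, luminescence. Readout = decrease in reporter signal.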
# NPC1 prom act = qHTS Assay for NPC1 Promoter Activators. Huh7 NPC1 promoter luciferase reporter, 24 h. AID 485313, 2010. Potency, µM (doses to about 9.22 µM), most hits filed as activators. 320,000 compounds, 2.4% hits; further: nearly all actives have a fitted effect of over 60% in size
#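 Readout is luciferase luminescence, reflecting NPC1 promoter activation in stably transfected Huh7 cells after 24 h compound exposure at 37 °C in reduced-serum medium with 10% FBS.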
# SMN2 splice enh = qHTS Assay for Enhancers of SMN2 Splice Variant Expression | HEK293 SMN2-luciferase splicing reporter, luminescence, 30-36 h | Potency, µM (top dose mostly 46.1 µM), most hits filed as activators | 210,000 compounds, 2.8% hits | AID 1458, 2008; further: nearly all actives have a fitted effect of over 55% in size
#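 qHTS luciferase splicing reporter: luminescence rises when SMN2 exon 7 is included in transfected HEK293 cells. Compound exposure lasted 30-36 h at 37C, with 4.5 mM final sodium butyrate as control, followed by a ONE-Glo read.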
# A number is an active result; n = inactive; u = inconclusive; x = no result shown. The call rests on the fitted dose curve; in most records, active means well fitted curve in the direction sought with a large enough effect; inconclusive means small, poorly fitted or top-dose-only effect, or another doubt; inactive means no such curve, though single readings can be large; an effect the other way counts as inactive or inconclusive.
SMILES,Rab9 prom act,FLuc modulator,ELG1 genotoxic,ELG1 DNA repair,NPC1 prom act,SMN2 splice enh
Cc1ccc2oc(=O)c3cnn(CC(=O)Nc4cccc(C(F)(F)F)c4)c3c2c1,x,n,x,x,x,n
COc1ccc(-c2ccc(CNc3ccc4[nH]c(=O)[nH]c4c3)o2)cc1Cl,x,n,x,x,x,x
COc1ccc(N=Nc2cc(C)ccc2O)cc1,0.4µM,0.48µM,3.7µM,u,1.1µM,x
Clc1ccc(-c2csc(N/N=C\c3cccnc3)n2)cc1,n,u,n,n,n,n
COc1ccc(-c2cc(C(=O)N3CCN(c4ccccc4)CC3)c3ccccc3n2)cc1OC,n,15µM,n,16µM,n,n
CC(=O)N1[C@H](C)C=C[C@]1(Cc1ccccc1)C(=O)NCc1ccc(C)o1,x,x,x,x,x,n
COc1cc(-c2nnn(Cc3ccccc3C)n2)cc(OC)c1OC,n,n,n,23µM,n,x
O=C(Nc1ccc(Br)cc1F)c1ccc2c(c1)OCCO2,0.126µM,0.536µM,u,u,0.282µM,x
O=Nc1ccc2oc(=O)ccc2c1,n,x,x,x,n,n
O=C(c1ccco1)N(CCCN1CCOCC1)c1nc(-c2ccc(Cl)cc2)cs1,n,n,n,21µM,n,n
CC1=C(C(=O)Nc2ccccc2C)C(c2ccc(C)o2)n2c(s/c(=C/c3ccccc3)c2=O)=N1 (configuration not stated),n,n,n,u,n,n
O=C(Nc1ccc(F)c(Cl)c1)c1ccc2c(c1)OCO2,1.3µM,4.8µM,u,u,1.8µM,x
Cc1ccc2nc(NC(=O)CSc3nccn3Cc3ccc(Cl)cc3)sc2c1,x,n,x,x,x,x
CC1CCCCN1S(=O)(=O)c1cc2c(=O)nc3ccccn3c2cc1Cl (configuration not stated),x,n,x,x,x,x
O=C1c2ccccc2C(=O)c2c1ccc1c(=O)n(C3CCCCC3)[nH]c21,n,u,n,21µM,n,n
Cn1cccc1C(=O)NNC(=O)COc1ccccc1Cl,n,15µM,n,u,n,x
CCc1cc(C(=O)Nc2sc(C)c(CC)c2C#N)no1,x,15.1µM,x,x,x,n
O=C(N/N=C/c1ccccn1)NC12CC3CC(CC(C3)C1)C2,u,16.9µM,n,u,u,x
CCc1ccc(C2C(C(=O)Nc3ccc(Cl)cc3)=C(C)Nc3ncnn32)cc1 (configuration not stated),x,n,x,x,x,n
COc1cc(C=C2C(=O)c3ccccc3C2=O)cc(OC)c1,n,n,n,n,n,x
NC(=O)NOCc1ccccc1F,n,n,n,n,n,x
Cc1nc(N2CCCCC2)sc1C(=O)c1ccc(SCCO)c([N+](=O)[O-])c1,n,n,n,18µM,n,x
Cc1ccc(C)n1-n1cnc2sc(-c3ccccc3)cc2c1=O,n,u,n,n,n,n
Cc1cccc(NC(=O)c2cnn(-c3ccccc3)c2C)c1C,4µM,u,u,u,2.8µM,x
Cc1ccc(Oc2ccc(OCC(=O)Nc3ccncc3)cc2)cc1,x,x,n,u,x,x
SMILES,Rab9 prom act,FLuc modulator,ELG1 genotoxic,ELG1 DNA repair,NPC1 prom act,SMN2 splice enh
CCOC(=O)CCCc1ccc(/C(C)=N/NC(N)=S)cc1,n,n,n,9.2µM,n,x
COc1cc(SC)ccc1C(=O)Nc1ccc(C)cc1C,3.55µM,2.69µM,u,u,2.51µM,12.6µM
O=C(NCCc1ccccc1)C1CCC(=O)N(Cc2ccc(Cl)cc2)C1 (configuration not stated),n,n,n,n,n,x
COc1ccc(-n2nc(C(=O)NCC(=O)NCc3ccccc3OC)c3ccccc3c2=O)c(OC)c1,n,n,n,n,n,n
Cc1cc(C)cc(N(C)S(=O)(=O)c2nnc(NC(=O)COc3ccc(Cl)cc3)s2)c1,x,n,x,x,x,x
Cc1cccc(N2CCN(C(=O)COc3cccc4c3OC(C)(C)C4)CC2)c1C,n,n,n,26µM,n,n
